Data on five compounds can be found in PubChem BioAssay (NCI).

“And” between values parts separate entries of the source, which are not always exact repeats. Equal entries are not always repeated. This is part of a sample that, as a whole, favours compounds with a hit. Of some 83,000 tested, about 20% had one in any assay.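 The test compound was applied at a single concentration to cells in 96-well plates for 48 hours, and percent growth was recorded.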 The source made the active and inactive calls. The calls were made as follows: active = growth percent below 10; inactive = the rest.

Test systems include NCI-H23 lung; NCI-H460 lung; A549/ATCC NSCLC; 786-0 renal; COLO 205 colon; DU-145 prostate; MALME-3M melanoma; MDA-MB-231 breast; RXF 393 renal; SF-268 CNS; SF-295 CNS; SF-539 CNS; UACC-257 melanoma; M14 melanoma.
Assay in all cases: NCI-60 one-dose screen, 48 h (100 = growth as untreated, 0 = no growth, -100 = all killed)
The next test deals with NCI-H226 lung. Conditions: 10 µM unless noted.
In a further test the test system is NCI-H322M lung. Conditions: 10 µM unless noted.
The test system of a further test is HOP-62 NSCLC. Conditions: 10 µM unless noted.
A further test has as its system HOP-92 NSCLC. Conditions: 10 µM unless noted.
The subject of the next test is NCI-H522 lung. Conditions: 10 µM unless noted.
Another test deals with K-562 leukemia. Conditions: 10 µM unless noted.

With `OCc1cccc(F)c1`, the growth with NCI-H23 lung (10 µM unless noted) is 79.6% (inactive); with NCI-H226 lung, 104% (inactive); with NCI-H322M lung, 90.2% (inactive); in the test with HOP-62 NSCLC, 100% (inactive); with NCI-H460 lung (10 µM unless noted), 41.8% (inactive); in the test on HOP-92 NSCLC it was 118% (inactive). Besides, the growth in the test on NCI-H522 lung was 67.8% (inactive); in the test with A549/ATCC NSCLC (10 µM unless noted), 99.3% (inactive); in the test on 786-0 renal (10 µM unless noted), 103% (inactive); in the test with COLO 205 colon (10 µM unless noted), 90.1% (inactive); with DU-145 prostate (10 µM unless noted) it was 3.58% (active); with K-562 leukemia, 99.4% (inactive). The growth in the test with MALME-3M melanoma (10 µM unless noted) was 106% (inactive); in the test on MDA-MB-231 breast (10 µM unless noted) it was 89.6% (inactive); in the test on RXF 393 renal (10 µM unless noted), 67.8% (inactive); in the test on SF-268 CNS (10 µM unless noted), 97.4% (inactive); with SF-295 CNS (10 µM unless noted), 72.3% (inactive); in the test on SF-539 CNS (10 µM unless noted), 111% (inactive). The results for the growth in the test on UACC-257 melanoma (10 µM unless noted) and with M14 melanoma (10 µM unless noted) were 101% (inactive) and 94.9% (inactive), respectively.

For the compound `CCNC1=CC(=O)c2ncccc2C1=O`, the growth is -49.7% (active) in the test with NCI-H23 lung (10 µM unless noted); 33.9% (inactive) in the test with NCI-H226 lung; 13.9% (inactive) in the test with NCI-H322M lung; -42.5% (active) in the test on HOP-62 NSCLC; -78.3% (active) in the test on NCI-H460 lung (10 µM unless noted); 145% (inactive) in the test with HOP-92 NSCLC. For the same compound, the growth with NCI-H522 lung was -46.3% (active); in the test with A549/ATCC NSCLC (10 µM unless noted) it was -54.8% (active); in the test on 786-0 renal (10 µM unless noted), 83.6% (inactive); in the test on COLO 205 colon (10 µM unless noted), -62.5% (active); in the test on DU-145 prostate (10 µM unless noted) it was -92.9% (active); in the test on K-562 leukemia it was 21.2% (inactive). Further, the growth was -84.6% (active) with MALME-3M melanoma (10 µM unless noted); 51.2% (inactive) in the test with MDA-MB-231 breast (10 µM unless noted); 99% (inactive) with RXF 393 renal (10 µM unless noted); 58.3% (inactive) with SF-268 CNS (10 µM unless noted); -71.1% (active) in the test with SF-295 CNS (10 µM unless noted); -59.3% (active) in the test on SF-539 CNS (10 µM unless noted). For the same compound, the growth in the test with UACC-257 melanoma (10 µM unless noted) is -13.5% (active); with M14 melanoma (10 µM unless noted) it was -87.4% (active).

Regarding `Cc1onc(-c2c(F)cccc2Cl)c1-c1ncc(-c2ccc(Cl)cc2)o1`, the growth in the test with NCI-H23 lung (10 µM unless noted) was 67% (inactive) and 42.5% (inactive); with NCI-H226 lung, 76.9% (inactive) and 58.4% (inactive); in the test with NCI-H322M lung, 104% (inactive) and 57% (inactive); in the test with HOP-62 NSCLC, 78% (inactive) and 53.4% (inactive); in the test on NCI-H460 lung (10 µM unless noted) it was 29.6% (inactive) and 3.17% (active); in the test with HOP-92 NSCLC it was 34.2% (inactive) and 73% (inactive). The growth with NCI-H522 lung is 35.1% (inactive); with A549/ATCC NSCLC (10 µM unless noted), 53.1% (inactive) and 41.4% (inactive); in the test on 786-0 renal (10 µM unless noted), 73.9% (inactive) and 31.6% (inactive); with COLO 205 colon (10 µM unless noted), 53.5% (inactive) and 43.6% (inactive); in the test on DU-145 prostate (10 µM unless noted) it was 97.2% (inactive) and 50.2% (inactive); in the test on K-562 leukemia, 27.9% (inactive) and 21.5% (inactive). The growth in the test with MALME-3M melanoma (10 µM unless noted) was 60.2% (inactive) and 46.6% (inactive); with MDA-MB-231 breast (10 µM unless noted), 54.1% (inactive) and 46.3% (inactive); in the test with RXF 393 renal (10 µM unless noted), 89.9% (inactive) and 52.7% (inactive); with SF-268 CNS (10 µM unless noted) it was 66.2% (inactive) and 49.8% (inactive); in the test on SF-295 CNS (10 µM unless noted), 43.8% (inactive) and 42.2% (inactive); in the test with SF-539 CNS (10 µM unless noted), 68% (inactive) and 36.5% (inactive). The growth in the test with UACC-257 melanoma (10 µM unless noted) is 22.5% (inactive); with M14 melanoma (10 µM unless noted), 54.8% (inactive) and 46.6% (inactive).

As for `S=c1nc[nH]c2nc[nH]c12`, the growth was 31.9% (inactive) with NCI-H23 lung (10 µM); 21.3% (inactive) with NCI-H23 lung (50 µM); 46.3% (inactive) in the test with NCI-H226 lung; 33% [50 µM] (inactive) in the test on NCI-H322M lung; 45.3% (inactive) in the test on NCI-H460 lung (10 µM); 26.9% (inactive) in the test with NCI-H460 lung (50 µM). Moreover, the growth in the test on HOP-92 NSCLC is 51% [50 µM] (inactive); in the test with A549/ATCC NSCLC (10 µM), 84.8% (inactive); in the test with A549/ATCC NSCLC (50 µM), 48.2% (inactive); in the test with 786-0 renal (10 µM), 17.3% (inactive); with 786-0 renal (50 µM), 25.9% (inactive); in the test with COLO 205 colon (10 µM), 35.2% (inactive). The growth in the test on COLO 205 colon (50 µM) was 6.94% (active); with DU-145 prostate (10 µM) it was 44.3% (inactive); in the test on DU-145 prostate (50 µM) it was 25.3% (inactive); in the test on K-562 leukemia, 11.9% [50 µM] (inactive); in the test with MALME-3M melanoma (10 µM), 50.1% (inactive); with MALME-3M melanoma (50 µM), 17.4% (inactive). Besides, the growth is 42.9% (inactive) in the test on MDA-MB-231 breast (10 µM); 40.2% (inactive) in the test with MDA-MB-231 breast (50 µM); 62.8% (inactive) with RXF 393 renal (10 µM); 59.7% (inactive) in the test on RXF 393 renal (50 µM); 39.2% (inactive) in the test with SF-268 CNS (10 µM); 24.7% (inactive) with SF-268 CNS (50 µM). Besides, the growth is 11.4% (inactive) in the test on SF-295 CNS (10 µM); 18.1% (inactive) in the test on SF-295 CNS (50 µM); 31.2% (inactive) with SF-539 CNS (10 µM); 14.4% (inactive) in the test on SF-539 CNS (50 µM); 44.2% (inactive) with UACC-257 melanoma (10 µM); 29.7% (inactive) in the test on UACC-257 melanoma (50 µM). Also, the growth in the test on M14 melanoma (10 µM) was 14.1% (inactive); in the test with M14 melanoma (50 µM), 15.6% (inactive).

In the case of `N=c1sc2ccccc2n1CC(=O)O`, the growth in the test on NCI-H23 lung (10 µM unless noted) is 108% (inactive); in the test with NCI-H226 lung, 98.1% (inactive); with NCI-H322M lung, 103% (inactive); in the test on HOP-62 NSCLC, 88.8% (inactive); with NCI-H460 lung (10 µM unless noted) it was 109% (inactive); in the test with HOP-92 NSCLC, 82.1% (inactive). Besides, the growth was 87.1% (inactive) in the test on NCI-H522 lung; 83.7% (inactive) in the test with A549/ATCC NSCLC (10 µM unless noted); 101% (inactive) with 786-0 renal (10 µM unless noted); 106% (inactive) in the test with COLO 205 colon (10 µM unless noted); 110% (inactive) with DU-145 prostate (10 µM unless noted); 108% (inactive) with K-562 leukemia. Also, the growth is 110% (inactive) in the test on MALME-3M melanoma (10 µM unless noted); 102% (inactive) with MDA-MB-231 breast (10 µM unless noted); 113% (inactive) in the test with RXF 393 renal (10 µM unless noted); 98.7% (inactive) in the test on SF-268 CNS (10 µM unless noted); 98% (inactive) in the test with SF-295 CNS (10 µM unless noted); 101% (inactive) with SF-539 CNS (10 µM unless noted). Further, the growth is 89.7% (inactive) in the test with UACC-257 melanoma (10 µM unless noted) and 95.7% (inactive) with M14 melanoma (10 µM unless noted).
